Where a name gives a salt, the structure may show the parent alone. Unmarked numbers belong to inactive results.
Columns and labels:
Details in all cases: 20 µM
[1] = test system: Salmonella enterica typhimurium; assay: growth AUC normalised to DMSO control (fraction of control); higher = less growth inhibition, active = hit call of the paper
Summary of the method: (§1)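 For the AUC endpoint, growth curves were integrated by the trapezoidal rule up to the exponential-to-stationary transition and normalised to DMSO controls on the same plate. The curves came from OD578 readings taken hourly for 24 h, in three biological replicates. Pathogens had been passaged anaerobically twice and inoculated at an OD578 of 0.01 into pre-reduced mGAM plates carrying 20 μM compound and 1% DMSO, sealed with breathable membranes. Medium for Haemophilus parainfluenzae also contained hemin and NAD.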

[2] = test system: Shigella flexneri; assay: as above
Summary of the method: as §1

[3] = test system: Vibrio cholerae; assay: as above
Summary of the method: as §1

[4] = test system: Yersinia pseudotuberculosis; assay: as above
Summary of the method: as §1

[5] = test system: P. vulgatus RND KO; assay: growth AUC normalised to DMSO control (median) (fraction of control); higher = less growth inhibition, active = hit call of the paper
Summary of the method: (§2)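 Area under the growth curve, calculated by the trapezoidal rule up to entry into stationary phase, was normalised to vehicle wells on the same plate. Strains had been passaged twice overnight without oxygen and then grown in mGAM in 96-well plates from OD578 0.01, each with an approved-drug library compound at 20 μM in 1% DMSO. OD578 was read hourly over 24 h in an anaerobic incubator, and the median of three biological replicates is given.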

[6] = test system: P. vulgatus WT; assay: as above
Summary of the method: as §2

[7] = test system: S. enterica typhimurium WT; assay: as above
Summary of the method: as §2

[8] = test system: S. enterica typhimurium tolC KO; assay: as above
Summary of the method: as §2
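Wherever growth AUC normalised to DMSO control (median) is given: active when median AUC fell below 0.1.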

Row | SMILES | growth AUC normalised to DMSO control [1] | growth AUC normalised to DMSO control [2] | growth AUC normalised to DMSO control [3] | growth AUC normalised to DMSO control [4] | growth AUC normalised to DMSO control [5] | growth AUC normalised to DMSO control [6] | growth AUC normalised to DMSO control [7] | growth AUC normalised to DMSO control [8]
1 | COc1ccc2cc(CCC(C)=O)ccc2c1 [Nabumetone] | 1.03 | 0.998 | 0.929 | 0.999 | 0.99 | 1 | 1 | 0.963
2 | C[C@]12C=CC(=O)C=C1CC[C@H]1[C@@H]3C[C@@H](O)[C@](O)(C(=O)CO)[C@@]3(C)C[C@H](O)[C@@]12F [Triamcinolone] | 1 | 0.977 | 1 | 1 | 1.01 | 0.98 | 0.997 | 1.01
3 | C[C@]12CC[C@@H]3c4ccc(O)cc4CC[C@H]3[C@@H]1CCC2=O [Estrone] | 0.984 | 0.96 | 0.0258 (active) | 0.975 | 0.977 | 0.964 | 0.999 | 0.974
4 | COC(=O)[C@H]1[C@H]2C[C@@H]3c4[nH]c5cc(OC)ccc5c4CCN3C[C@H]2C[C@@H](OC(=O)c2cc(OC)c(OC)c(OC)c2)[C@@H]1OC [Reserpine] | 1.02 | 1.05 | 1.06 | 1.02 | 1.04 | 1.05 | 1.02 | 1
5 | Cc1ccc(S(=O)(=O)NC(=O)NN2CC3CCCC3C2)cc1 (configuration not stated) [Gliclazide] | 1.02 | 1.04 | 1.02 | 0.987 | 0.999 | 1.02 | 1 | 1.01
6 | CC1=Nc2ccc(Cl)cc2S(=O)(=O)N1 [Diazoxide] | 1.01 | 1.03 | 1.02 | 0.999 | 1.04 | 1.01 | 1.01 | 0.989
7 | C[C@]12CC[C@@H]3c4ccc(O)cc4CC[C@H]3[C@@H]1CC[C@@H]2O [Estradiol-17 beta] | 1.02 | 1.01 | 0.992 | 1.01 | 0.941 | 0.941 | 1.02 | 0.997
8 | CCOC(=O)C1=C[C@]2(CC)CCCN3CCc4c(n1c1ccccc41)[C@@H]32 [Vinpocetine] | 0.974 | 1.03 | 0.904 | 1.01 | 1 | 0.988 | 1 | 0.972
9 | C[C@@H](O)[C@H]1C(=O)N2C(C(=O)O)=C(S[C@@H]3CN[C@H](C(=O)N(C)C)C3)[C@H](C)[C@H]12 [Meropenem] | 0.00502 (active) | 0.0408 (active) | 0.844 | 0.0586 (active) | 0.0122 (active) | 0.0155 (active) | 0.00861 (active) | 0.00577 (active)
10 | CCCN(CCC)S(=O)(=O)c1ccc(C(=O)O)cc1 [Probenecid] | 1.02 | 1.03 | 1.02 | 1.02 | 1 | 1.02 | 1.02 | 0.895
11 | Cc1cc(C(C)(C)CC(C)(C)C)ccc1OCCOCC[N+](C)(C)Cc1ccccc1 [Methyl benzethonium chloride] | 1.01 | 0.999 | 0.943 | 1.02 | 0.0136 (active) | 0.0206 (active) | 1.01 | 0.962
12 | CCn1cc(C(=O)O)c(=O)c2ccc(C)nc21 [Nalidixic acid sodium salt] | 0.594 (active) | 0.111 (active) | 0.035 (active) | 0.052 (active) | 0.985 | 0.969 | 0.105 | 0.0195 (active)
13 | C#C[C@]1(OC(C)=O)CC[C@H]2[C@@H]3CCC4=CC(=NO)CC[C@@H]4[C@H]3CC[C@@]21CC (mixture of isomers) [Norgestimate] | 0.995 | 0.971 | 0.984 | 0.988 | 0.836 | 0.88 | 0.999 | 0.955
14 | CO[C@@H]1[C@@H](O[C@@H]2O[C@H](C)[C@@H](O[C@H]3C[C@@](C)(O)[C@@H](OC(=O)CC(C)C)[C@H](C)O3)[C@H](N(C)C)[C@H]2O)[C@@H](CC=O)C[C@@H](C)[C@@H](O)/C=C/C=C/C[C@@H](C)OC(=O)C[C@H]1OC(C)=O [Josamycin] | 0.937 (active) | 0.995 | 0.0145 (active) | 0.971 | 0.0124 (active) | 0.00854 (active) | 0.967 | 0.0649 (active)
15 | CC(C)NCC(O)COc1cccc2[nH]ccc12 (configuration not stated) [Pindolol] | 1.01 | 1.04 | 1.03 | 0.978 | 1.05 | 1.08 | 1 | 1.01
16 | CC(=O)OCC1=C(C(=O)O)N2C(=O)[C@@H](NC(=O)Cc3cccs3)[C@H]2SC1 [Cephalothin sodium salt] | 0.00459 (active) | 0.025 (active) | 0.0489 (active) | 0.0158 (active) | 0.00752 (active) | 0.0068 (active) | 0.00336 (active) | 0.00338 (active)
17 | COCC(=O)Nc1c(I)c(C(=O)NCC(O)CO)c(I)c(C(=O)N(C)CC(O)CO)c1I (configuration not stated) [Iopromide] | 1 | 1.03 | 1.06 | 1.02 | 1.05 | 1.05 | 1.02 | 1.01
18 | O=C(O)CCC(=O)c1ccc(-c2ccccc2)cc1 [Fenbufen] | 0.999 | 0.99 | 0.87 | 0.986 | 1.01 | 0.994 | 1 | 0.993
19 | NS(=O)(=O)c1cc(Cl)c(Cl)c(S(N)(=O)=O)c1 [Dichlorphenamide] | 1.01 | 1.06 | 1.07 | 1.02 | 1.05 | 1.04 | 0.995 | 1.01
20 | COc1ccc(Cl)cc1C(=O)NCCc1ccc(S(=O)(=O)NC(=O)NC2CCCCC2)cc1 [Glibenclamide] | 0.984 | 1.02 | 1.03 | 1.01 | 0.953 | 0.956 | 1.01 | 1
21 | CC(C)(C)NC(=O)[C@@H]1C[C@@H]2CCCC[C@@H]2CN1C[C@@H](O)[C@H](Cc1ccccc1)NC(=O)[C@H](CC(N)=O)NC(=O)c1ccc2ccccc2n1 [Saquinavir mesylate] | 1.01 | 1.02 | 1.04 | 1.03 | 0.859 | 0.89 | 1.02 | 1
22 | O=C(c1ccc(OCCN2CCCCC2)cc1)c1c(-c2ccc(O)cc2)sc2cc(O)ccc12 [Raloxifene hydrochloride] | 1.01 | 0.992 | 0.988 | 0.981 | 1.06 | 1.01 | 1.02 | 1.01
23 | CCOC(=O)C1=C(C)NC(C)=C(C(=O)OC)C1c1cccc([N+](=O)[O-])c1 (configuration not stated) [Nitrendipine] | 1.04 | 1 | 1.06 | 1.01 | 1.09 | 1.04 | 0.996 | 0.982
24 | CCCC(CCC)C(=O)O [Valproic acid] | 1.01 | 1.02 | 1.05 | 1.01 | 1.06 | 1.07 | 1 | 1.01
25 | Nc1nc(N)nc(-c2cc(Cl)ccc2Cl)n1 [Irsogladine maleate] | 0.998 | 1 | 0.999 | 0.995 | 0.959 | 0.977 | 0.999 | 1
26 | C[N+](C)(CCOc1ccccc1)Cc1ccccc1.O=C([O-])c1cc2ccccc2cc1O [Bephenium hydroxynaphthoate] | 1.05 | 1.04 | 1.03 | 1.03 | 0.998 | 0.991 | 0.989 | 0.977
27 | COc1ccccc1Oc1c(NS(=O)(=O)c2ccc(C(C)(C)C)cc2)nc(-c2ncccn2)nc1OCCO [Bosentan] | 1.02 | 1.03 | 1.01 | 1.01 | 1 | 1.01 | 1.01 | 0.985
28 | CCCC1C(=O)N2C(N(C)C)=Nc3ccc(C)cc3N2C1=O (configuration not stated) [Azapropazone] | 0.983 | 0.96 | 0.958 | 0.964 | 0.993 | 1 | 1 | 0.995
29 | COc1cc(NS(=O)(=O)c2ccc(N)cc2)nc(OC)n1 [Sulfadimethoxine] | 1.02 | 1.01 | 1.02 | 0.987 | 0.994 | 1.04 | 1 | 0.99

Source: the supplement of paper PMC12350171
